# According to PubChem BioAssay (EPA / NIEHS):
# “And” between values parts separate entries of the source, which are not always exact repeats. Equal values may be shown once. Results filed as inconclusive are left out. The source made the active and inactive calls. How the source made its calls: active means hit-call score of the fitted dose curve at least 0.9, where 1 is the maximum; inconclusive means response in the unintended direction; inactive means score below 0.9.
# What was measured:
# [1] = ACEA_AR_agonist_AUC_viability: ACEA Biosciences xCELLigence Real-Time Cell Analysis on Androgen Receptor Agonism for Viability (AID 2283775);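 on AC50: viability read 80 hours after compound addition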
# How it was run: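 Real-time impedance tracking of 22Rv1 growth, readings every 5 min for 5 h then hourly; area-under-curve viability endpoint at 80 hours, relative to DMSO. Compounds at eight concentrations, 1:4 steps, top 100 uM, n = 2.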
# [2] = ACEA_AR_antagonist_AUC_viability: ACEA Biosciences xCELLigence Real-Time Cell Analysis on Androgen Receptor Antagonism for Viability (AID 2283776);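 further: hits lower the growth signal relative to DMSO meaning cytotoxicity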
# How it was run: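 22Rv1 human prostate cancer cells were seeded on electrode plates, monitored overnight, then exposed to eight 1:4 dilutions from 100 uM final. Impedance-based growth kinetics at 80 h gave an AUC viability endpoint normalized to DMSO.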
# [3] = ACEA_ER_AUC_viability: ACEA Biosciences xCELLigence Real-Time Cell Analysis on Estrogen Receptor Agonism for Viability (AID 2283782);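 further: continuous compound exposure with impedance area under curve over 80 h; hit means loss of impedance signal meaning reduced cell growth or viability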
# How it was run: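 T47D cells preconditioned in phenol red-free RPMI with charcoal-stripped FBS, then dosed with 8-point 1:4 series from 100 uM (up to 0.5% DMSO). Impedance monitored up to ~80 h; area-under-curve loss versus DMSO taken as viability.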
# [4] = tested on: zebrafish Androgen Receptor (AR), gene 100005148; assay: ATG_zfAR_XSP1: Attagene TRANS-FACTORIAL Multi-Species (XSP1) HepG2 Assay for zebrafish Androgen Receptor (AR) (AID 2283771)
# How it was run: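 HepG2 cells were transiently transfected with a zebrafish AR-GAL4 reporter system and partially stimulated with 3 nM 6-alpha-fluorotestosterone. Reporter mRNA was measured after 24 h dosing by RT-PCR with capillary electrophoresis, and gain-of-signal was fitted relative to DMSO.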
# [5] = biological target: zebrafish Estrogen Receptor (ESR1), esr1 (gene 259252) (UniProt P57717); assay: ATG_zfER1_XSP1: Attagene TRANS-FACTORIAL Multi-Species (XSP1) HepG2 Assay for zebrafish Estrogen Receptor (ESR1) (AID 2283772)
# Chain of zebrafish Estrogen Receptor (ESR1), esr1 (gene 259252) (P57717 whole entry, looked up, the tested form may be a part): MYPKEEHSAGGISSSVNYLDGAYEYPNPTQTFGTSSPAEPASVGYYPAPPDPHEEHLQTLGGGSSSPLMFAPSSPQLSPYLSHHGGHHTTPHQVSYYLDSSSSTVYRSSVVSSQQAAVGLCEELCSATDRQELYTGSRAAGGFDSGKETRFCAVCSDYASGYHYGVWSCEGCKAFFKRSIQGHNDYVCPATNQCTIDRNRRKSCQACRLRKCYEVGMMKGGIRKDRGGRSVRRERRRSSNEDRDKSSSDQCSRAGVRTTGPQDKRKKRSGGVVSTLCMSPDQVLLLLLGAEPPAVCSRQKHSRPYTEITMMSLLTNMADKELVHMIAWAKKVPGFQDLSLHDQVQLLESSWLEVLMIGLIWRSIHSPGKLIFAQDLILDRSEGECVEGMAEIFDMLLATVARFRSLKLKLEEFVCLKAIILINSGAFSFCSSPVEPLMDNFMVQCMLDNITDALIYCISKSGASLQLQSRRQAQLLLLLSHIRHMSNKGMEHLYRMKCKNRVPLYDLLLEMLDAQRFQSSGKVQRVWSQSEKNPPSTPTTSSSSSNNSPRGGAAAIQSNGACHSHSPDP
# How it was run: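 HepG2 cells transiently transfected with a GAL4-UAS reporter and chimeric zebrafish ER-Gal4, dosed 24 h with 3 nM 6-alpha-fluorotestosterone present. Reporter mRNA measured by RT-PCR and capillary electrophoresis; gain of signal versus DMSO.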
# [6] = tested on: zebrafish Estrogen Receptor (ESR2B), gene 317733; assay: ATG_zfER2b_XSP1: Attagene TRANS-FACTORIAL Multi-Species (XSP1) HepG2 Assay for zebrafish Estrogen Receptor (ESR2B) (AID 2283773)
# How it was run: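 HepG2 cells transiently transfected with GAL4-UAS reporter units for chimeric zebrafish ER2b-Gal4, with 3 nM 6-alpha-fluorotestosterone present; reporter mRNA measured 24 h after dosing by RT-PCR and capillary electrophoresis, gain versus DMSO.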
# [7] = tested on: frog Estrogen Receptor (ESR2), gene 100174814; assay: ATG_frER2_XSP1: Attagene TRANS-FACTORIAL Multi-Species (XSP1) HepG2 Assay for frog Estrogen Receptor (ESR2) (AID 2283774)
# How it was run: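 HepG2 cells transiently transfected with GAL4-UAS reporter units expressing chimeric frog ER-Gal4; 3 nM 6-alpha-fluorotestosterone present. After 24 h dosing, reporter mRNA quantified by RT-PCR and capillary electrophoresis; gain-of-signal fitted relative to DMSO.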
# [8] = STM_H9_NormalizedViability: Cytotoxicity Assessment at 120 hours in the Stemina devTOX quickPredict H9 human embryonic stem cell (hESC)-based Assay (AID 2283784)
# How it was run: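 Pluripotent H9 cells dosed, fresh medium plus compound q24h → cell layer read by CellTiter-Fluor → RFU blank-corrected, normalized to DMSO 0.1% mean. Loss-of-signal fit, DMSO as baseline.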
# [9] = biological target: GAL4 Transcription Factor (Internal Marker), GAL4 (gene 855828) (UniProt P04386); assay: ATG_GAL4_XSP1: Attagene TRANS-FACTORIAL Multi-Species (XSP1) HepG2 Assay for GAL4 Transcription Factor (Internal Marker) (AID 2283789)
# Chain of GAL4 Transcription Factor (Internal Marker), GAL4 (gene 855828) (P04386 whole entry, looked up, the tested form may be a part): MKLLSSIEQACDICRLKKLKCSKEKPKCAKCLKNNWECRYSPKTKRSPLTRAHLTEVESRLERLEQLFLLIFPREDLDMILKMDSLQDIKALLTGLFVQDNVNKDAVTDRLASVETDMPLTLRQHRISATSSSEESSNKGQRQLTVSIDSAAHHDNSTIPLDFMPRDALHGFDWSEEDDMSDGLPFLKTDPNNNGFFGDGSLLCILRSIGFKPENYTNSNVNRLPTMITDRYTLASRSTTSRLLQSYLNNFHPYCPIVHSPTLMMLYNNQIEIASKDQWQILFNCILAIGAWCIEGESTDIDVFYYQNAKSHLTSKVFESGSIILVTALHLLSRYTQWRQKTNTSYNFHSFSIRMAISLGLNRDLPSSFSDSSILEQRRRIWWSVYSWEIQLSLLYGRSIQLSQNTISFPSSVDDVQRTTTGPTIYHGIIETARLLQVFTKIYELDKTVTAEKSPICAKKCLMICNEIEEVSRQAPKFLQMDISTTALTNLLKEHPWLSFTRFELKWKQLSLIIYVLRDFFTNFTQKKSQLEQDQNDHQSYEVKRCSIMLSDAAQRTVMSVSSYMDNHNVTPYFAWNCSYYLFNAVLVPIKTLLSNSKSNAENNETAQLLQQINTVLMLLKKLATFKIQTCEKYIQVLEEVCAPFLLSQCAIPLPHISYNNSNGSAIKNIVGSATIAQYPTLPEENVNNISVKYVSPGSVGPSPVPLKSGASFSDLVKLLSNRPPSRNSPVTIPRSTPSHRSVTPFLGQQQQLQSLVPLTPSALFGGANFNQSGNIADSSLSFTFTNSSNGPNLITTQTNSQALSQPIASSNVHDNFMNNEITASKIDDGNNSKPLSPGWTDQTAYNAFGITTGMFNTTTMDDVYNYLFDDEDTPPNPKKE
# How it was run: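 HepG2 cells transiently transfected with multiplexed GAL4-UAS reporter units were exposed for 24 h with 3 nM 6-alpha-fluorotestosterone present. Reporter mRNA was quantified by RT-PCR, FAM labelling, HpaI digestion and capillary electrophoresis; background-control readout, gain-of-signal versus DMSO.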
# [10] = ATG_M_06_XSP1: Attagene TRANS-FACTORIAL Multi-Species (XSP1) HepG2 Assay for M06 Transcription Factor (Internal Marker) (AID 2283790)
# How it was run: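 Transfected HepG2 multi-reporter system treated 24 h in the presence of 3 nM 6-alpha-fluorotestosterone. The M06 internal marker transcript was quantified by RT-PCR with capillary electrophoresis as a background control, and gain of signal was scored versus DMSO.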
# [11] = ATG_M_61_XSP1: Attagene TRANS-FACTORIAL Multi-Species (XSP1) HepG2 Assay for M61 Transcription Factor (Internal Marker) (AID 2283797)
# How it was run: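 HepG2 cells transiently transfected with multiplexed GAL4-driven reporter units, dosed 24 h with 3 nM 6-alpha-fluorotestosterone present. Reporter mRNA quantified by RT-PCR, 6-FAM labelling, HpaI digestion and capillary electrophoresis; internal-marker background control, gain of signal versus DMSO.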
# [12] = ATG_M_32_XSP1: Attagene TRANS-FACTORIAL Multi-Species (XSP1) HepG2 Assay for M32 Transcription Factor (Internal Marker) (AID 2283799)
# How it was run: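 HepG2 cells transiently transfected with multi-species TRANS reporter units, dosed 24 h with 3 nM 6-alpha-fluorotestosterone present. Internal-marker reporter mRNA quantified by RT-PCR and capillary electrophoresis; positive-direction fit versus DMSO.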
# [13] = biological target: Peroxisome proliferator-activated receptor gamma (Homo sapiens) (UniProt P37231); assay: ATG_hPPARg_XSP1: Attagene TRANS-FACTORIAL Multi-Species (XSP1) HepG2 Assay for human Peroxisome Proliferator-activated Receptor gamma (PPARg) (AID 2283800)
# Chain of Peroxisome proliferator-activated receptor gamma (Homo sapiens) (P37231 whole entry, looked up, the tested form may be a part): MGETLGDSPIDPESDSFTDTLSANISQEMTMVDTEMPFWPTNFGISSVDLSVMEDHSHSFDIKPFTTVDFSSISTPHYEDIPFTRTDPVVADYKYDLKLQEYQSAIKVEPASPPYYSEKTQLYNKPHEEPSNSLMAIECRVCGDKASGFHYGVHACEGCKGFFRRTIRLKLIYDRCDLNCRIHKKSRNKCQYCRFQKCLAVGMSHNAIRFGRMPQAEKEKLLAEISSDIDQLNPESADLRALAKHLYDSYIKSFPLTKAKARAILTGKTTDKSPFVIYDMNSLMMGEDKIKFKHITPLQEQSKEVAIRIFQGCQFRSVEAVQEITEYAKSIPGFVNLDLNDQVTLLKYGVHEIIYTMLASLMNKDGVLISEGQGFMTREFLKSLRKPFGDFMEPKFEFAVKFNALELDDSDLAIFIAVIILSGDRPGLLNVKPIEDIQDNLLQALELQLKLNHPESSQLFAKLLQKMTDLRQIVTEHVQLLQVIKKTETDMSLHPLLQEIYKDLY
# How it was run: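 HepG2 cells transiently transfected with GAL4-UAS reporter units carrying chimeric NR-Gal4 proteins; 3 nM 6-alpha-fluorotestosterone present. After 24 h dosing, reporter mRNA quantified by RT-PCR and capillary electrophoresis; gain of signal relative to DMSO.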
# [14] = tested on: zebrafish Peroxisome Proliferator-activated Receptor gamma (PPARg), gene 557037; assay: ATG_zfPPARg_XSP1: Attagene TRANS-FACTORIAL Multi-Species (XSP1) HepG2 Assay for zebrafish Peroxisome Proliferator-activated Receptor gamma (PPARg) (AID 2283801)
# How it was run: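 HepG2 cells transiently transfected with GAL4-UAS reporter units including a zebrafish PPARg–GAL4 chimera, dosed 24 h with 3 nM 6-alpha-fluorotestosterone present. Reporter mRNA quantified by RT-PCR, FAM labelling, HpaI digestion and capillary electrophoresis; induction versus DMSO.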
compound,measurement,setting,value
CCCC(=O)O,outcome,[1],inactive
same,outcome,[2],inactive
O=C(O)c1[nH]n(-c2ccc(S(=O)(=O)O)cc2)c(=O)c1N=Nc1ccc(S(=O)(=O)O)cc1,outcome,[1],inactive
same,outcome,[2],inactive
CC(=O)S[C@H](C(=O)N[C@H]1Cc2ccccc2[C@H]2CCC[C@@H](C(=O)O)N2C1=O)C(C)C,outcome,[1],inactive
same,outcome,[2],inactive
same,outcome,[3],inactive
O=C1O[C@H]([C@H](O)CO)C(O)=C1O,outcome,[1],inactive
CCCCOC(=O)CCCCC(=O)OCCCC,outcome,[1],inactive
same,outcome,[2],inactive
CC(=O)O,outcome,[1],inactive
same,outcome,[2],inactive
CN(C)C(=O)NC1(c2ccccc2)CCN(CCC[C@]2(c3ccc(Cl)c(Cl)c3)CCCN(C(=O)c3ccccc3)C2)CC1,AC50,[1],16.2 µM (active)
same,AC50,[2],16.7 µM (active)
same,AC50,[3],14.6 µM (active)
CO[C@@H]1COCC[C@@H]1N[C@@H]1CC[C@@](C(=O)N2CCc3ncc(C(F)(F)F)cc3C2)(C(C)C)C1,outcome,[1],inactive
same,outcome,[2],inactive
same,AC50,[3],21.3 µM (active)
CCCCc1nc2cccnc2n1Cc1ccc(-c2ccccc2-c2nnn[nH]2)cc1,AC50,[1],50 µM (active)
same,AC50,[2],50 µM (active)
NC=O,outcome,[1],inactive
same,outcome,[2],inactive
CCN(CC)CCOc1ccc(C(=C(Cl)c2ccccc2)c2ccccc2)cc1,outcome,[4],inactive
same,outcome,[5],inactive
same,outcome,[6],inactive
same,outcome,[7],inactive
same,AC50,[1],13.1 µM (active)
same,AC50,[2],12.4 µM (active)
same,AC50,[3],6.6 µM (active) and 7.32 µM (active) and 11.2 µM (active)
same,AC50,[8],8.7 µM (active)
same,outcome,[9],inactive
same,outcome,[10],inactive
same,outcome,[11],inactive
same,outcome,[12],inactive
same,outcome,[13],inactive
same,outcome,[14],inactive
c1ccc2occc2c1,outcome,[1],inactive
same,outcome,[2],inactive
CC(C)(O)c1ccc(CNC(=O)c2cccnc2Oc2ccc(F)cc2)cc1,outcome,[1],inactive
same,outcome,[2],inactive
